Experimental findings from PubChem BioAssay AID588 (National Center for Advancing Translational Sciences (NCATS), 2007) are described below.

Out of some 59,000 compounds screened, about 25 (0.04%) were called active. How the calls were made is not given here. The list comes from a sample in which actives are over-represented; it also holds similar structures and randomly drawn compounds.

The nature of the test: qHTS Assay for Spectroscopic Profiling in Resorufin Spectral Region. Particulars: Compound fluorescence, resorufin region 547/598 nm, buffer; active compounds read high. An excerpt:
NIH Molecular Libraries Screening Centers Network [MLSCN] NIH Chemical Genomics Center [NCGC] […] Occasionally, the artifactual effect may originate from the compound#s own spectral or other biophysical properties which generally tend to track its assay concentration. Pre-screening/profiling the library with respect to the compounds# spectral properties should help one exclude false positives early on. While the most informative fluorescent profiling data set is obtained by performing a full excitation and emission scan of each well by using a monochromator-based plate reader, such an approach is practical only on a very limited scale as scanning each well requires long time. An alternative approach, applied here, is to perform plate reader scans using selected excitation and emission wavelength pairs to generate a multidimensional relational database that correlates compound concentration and the respective relative fluorescence intensity at a given wavelength set. A standard curve of resorufin present on each plate as six-point concentration series, was used to compute a normalized fluorescence response, termed dye-equivalent concentration, for each compound at each concentration.
NCGC Assay Protocol Summary: Buffer: 100 mM Tris buffer, pH 8.0 Dye standard plate: The wells in columns 1 through 4 of a Kalypsys polypropylene 1536-well compound plate were filled with standard solutions of fluorophore corresponding to the spectral region of interest. Solutions of resorufin were placed in the following wells: M1, N1: 3 mM, M2, N2: 300 uM, M3, N3: 30 uM, M4, N4: zero (DMSO), O1, P1: 3 uM, O2, P2: […], O3, P3: 300 nM, O4, P4: zero (DMSO). Assay Steps: Six uL of buffer were dispensed to 1536-well Greiner black plates. Compounds and dye standards (23 nL) were transferred via Kalypsys PinTool. The plates were incubated for 15 min at room temperature, and then read on ViewLux (Perkin-Elmer) High-throughput CCD imager using 547 nm and 598 nm excitation and emission filter set. Keywords: NIH Roadmap, MLSCN, MLI, MLSMR, qHTS, NCGC, Resorufin, Fluorescent Profiling.
(Quantitative high-throughput screening tests each substance at several concentrations.)
`C=CCC(NCCCO)c1cccc(OC)c1OC` (centres undefined): the max dye-equivalent concentration entry was “inactive”.
`Nc1nc2c(ncn2[C@H]2CC[C@@H](CO)O2)c(=O)n1C(=O)c1ccccc1`: the max dye-equivalent concentration entry is “inactive”.
In the case of `O=C(Nc1ccc(Cl)cn1)Nc1cccs1`, the max dye-equivalent concentration result is “inactive”.
Turning to `CCCCc1cc(=O)oc2cc(C)cc(OCc3nn[nH]n3)c12`, the max dye-equivalent concentration entry was “inactive”.
Turning to `Cc1c(C(=O)CN2CCOCC2)[nH]c2ccccc12`, the max dye-equivalent concentration result is “inactive”.
The value for `Cc1cc(C(F)(F)F)c(C#N)c(SCC(=O)NC2CC2)n1` was “inactive”; that for `O=C(Nc1cnccn1)c1cccnc1` was “inactive”.
`CCOC(=O)Nc1ccc2c(c1)N(C(=O)CN1CCN3CCCC3C1)c1ccccc1CC2` (centres undefined): the max dye-equivalent concentration result was “inactive”.
With `CCS(=O)(=O)N1CCC(C(=O)N2CCN(c3ccccc3)CC2)CC1`, the max dye-equivalent concentration result is “inactive”.
For the molecule `COc1cccc(C(=O)c2cc3ccc(O)cc3oc2=O)c1`, the max dye-equivalent concentration entry is “inactive”.
The same measure for `CCC(C)Sc1nc2c(c(=O)[nH]c(=O)n2C)n1CC(O)COc1cccc2ccccc12` (centres undefined): “inactive”.
The value for `Cc1nc2ccc(S(=O)(=O)NCC(=O)O)cc2s1` was “inactive”; that for `Cc1ccc(S(=O)(=O)N2CCOCC2)cc1C(=O)NCc1ccc(F)cc1` was “inactive”; that for `CCN(CC)Cc1c(C(=O)OC)nnn1-c1nonc1N` was “inactive”.
As for `CCOC(=O)N1CCN(C(=O)Cc2ccc(-n3c(=S)[nH]c4ccccc4c3=O)cc2)CC1`, the max dye-equivalent concentration result was “inactive”.
As to `CCOc1ccc(N(CC(=O)NCc2ccc(OC)cc2)S(=O)(=O)c2c(C)noc2C)cc1`, the max dye-equivalent concentration entry was “inactive”.
`Fc1ccccc1CCNc1nnnn1-c1ccccc1`: the max dye-equivalent concentration entry was “inactive”.
Consider `COc1ccc(-c2c3c(=O)n(C)c(=O)n(C)c3cn2NC(C)=O)cc1`, for which the max dye-equivalent concentration result is “inactive”.
Turning to `O=C1[C@@H]2C(Cc3ccc(O)cc3)NC3(C(=O)Nc4ccc(F)cc43)[C@@H]2C(=O)N1c1ccc(F)cc1` (some centres undefined), the max dye-equivalent concentration result is “inactive”.
Turning to `COc1ccccc1-c1nc(NCCNC(C)=O)c2ccccc2n1`, the max dye-equivalent concentration result is “inactive”.
`CN(c1ccccc1)c1ccc(/C=c2\s/c(=C(/C#N)C(=O)C(C)(C)C)n(Cc3ccco3)c2=O)cc1`: the max dye-equivalent concentration was 27 nM (active).
The value for `CC(C)(C)NC(=O)Cn1nnc(-c2ccccc2Cl)n1` was “inactive”; that for `COc1cc2[nH]c(=S)n(CCN3CCCCC3C)c(=O)c2cc1OC` (centres undefined) was “inactive”; that for `COCCNc1ccnc(-c2cccc(NS(C)(=O)=O)c2)n1` was “inactive”.
In the case of `c1ccc2c(Nc3ccncc3)nc(-c3ccc4c(c3)OCO4)nc2c1`, the max dye-equivalent concentration result was “inactive”.
Consider `CC1(CCC(=O)OC2CCCCC2)OCCO1`, for which the max dye-equivalent concentration entry was “inactive”.
On to `Cn1c(=O)c(CCc2ccccc2)nc2cnc(Nc3ccccc3)nc21`, for which the max dye-equivalent concentration entry was “inactive”.
Consider `Cc1nc2ccccc2cc1O`, for which the max dye-equivalent concentration entry is “inactive”.
Turning to `CCC(=O)N1CCc2cc(S(=O)(=O)NC(C(=O)N3CCc4ccccc4C3)C(C)C)ccc21` (centres undefined), the max dye-equivalent concentration result is “inactive”.
Regarding `COc1cc2[nH]c(=O)n(CCC(=O)NC3CCN(Cc4ccccc4)CC3)c(=O)c2cc1OC`, the max dye-equivalent concentration result was “inactive”.
The value for `Cc1ccc(NC(=O)CN2CCC3(O)CCCCC3C2c2ccc3c(c2)OCO3)c(C)c1` (centres undefined) was “inactive”.
Regarding `O=C(CSc1nc2ccccc2o1)N1CCN(c2ccccc2)CC1`, the max dye-equivalent concentration result was “inactive”.
With `C=CCn1c(SCc2nnc(-c3ccccc3)o2)nnc1C(O)c1ccccc1` (centres undefined), the max dye-equivalent concentration entry is “inactive”.
Take `Cn1c(SCC(=O)OC2CCCCC2)nnc1-c1ccc(S(=O)(=O)N2CCCC2)cc1`: the max dye-equivalent concentration entry is “inactive”.
With `COc1cc(-c2noc(C3CCCN(S(=O)(=O)c4cccc(Cl)c4)C3)n2)cc(OC)c1OC` (centres undefined), the max dye-equivalent concentration entry was “inactive”.
In the case of `O=C(c1ccc2c(c1)C(=O)N(c1ccc(Cl)cc1)C2=O)N1CCN(c2ccccn2)CC1`, the max dye-equivalent concentration result is “inactive”.
The value for `O=c1c(-c2ccc(F)cc2)nc2cncnc2n1-c1ccccc1` was “inactive”; that for `O=C(Nc1cnn(Cc2ccc(Cl)cc2)c1)C1CCCC1` was “inactive”.
`Nc1ccc2[nH]cc(CCC(=O)O)c2c1`: the max dye-equivalent concentration entry is “inactive”.
The same measure for `O=C1N=C(N2CCOCC2)CS1`: “inactive”.
The same measure for `Cc1c(-c2nn(C)c(=O)c3ccccc23)oc2ccc(F)cc2c1=O`: “inactive”; for `Cc1cc(=O)n2nc(N3CCCC(C(=O)NCCC4=CCCCC4)C3)sc2n1` (centres undefined): “inactive”.
On to `O=C(CCCn1c(SCC(=O)c2ccc(F)cc2)nc2ccccc2c1=O)NCc1ccco1`, for which the max dye-equivalent concentration result is “inactive”.
Take `O=C(NCCN=C1NS(=O)(=O)c2ccccc21)c1ccc(S(=O)(=O)N2CCOCC2)cc1`: the max dye-equivalent concentration result is “inactive”.
`C[C@H]1O[C@@H](CC(=O)O)Cc2c1c(O)c1c(O)cc(-c3cc(=O)c4c(=O)c5c(c(=O)c=4c3=O)C[C@H](CC(=O)O)O[C@@H]5C)c(O)c1c2O`: the max dye-equivalent concentration result was “inactive”.
For `Cn1cccc1C(=O)N1CCC[C@@]2(CCN(Cc3nccs3)C2)C1`, the max dye-equivalent concentration entry is “inactive”.
Regarding `COc1ccc(-n2c(=O)c(-c3cn(C)c4ccccc34)nc3cnc(OC)nc32)cc1`, the max dye-equivalent concentration entry was “inactive”.
For `C[C@H](CCC(=O)NCC(=O)O)[C@H]1CC[C@H]2[C@H]3[C@@H](C[C@@H](O)[C@]12C)[C@]1(C)CC[C@H](O)C[C@@H]1C[C@@H]3O`, the max dye-equivalent concentration entry was “inactive”.
For the molecule `COc1cc(C(=O)Nc2oc(-c3ccccc3)c(-c3ccccc3)c2C#N)cc(OC)c1OC`, the max dye-equivalent concentration result was “inactive”.
Consider `COCCn1c(=O)c(-c2ccc(OC)cc2)nc2cnc(Oc3cccc(Cl)c3)nc21`, for which the max dye-equivalent concentration entry was “inactive”.
As for `CCCCC[C@H](O)CCCC(=O)O`, the max dye-equivalent concentration entry was “inactive”.
Turning to `CCOc1cc(C2C(C(=O)OC)=CN(C3CCCC3)C=C2C(=O)OC)cc(Br)c1O`, the max dye-equivalent concentration entry was “inactive”.
The same measure for `CCN(CC)P(=O)(C(NC(=O)OC)C(F)(F)C(F)(F)C(F)(F)C(F)F)N(CC)CC` (centres undefined): “inactive”; for `NS(=O)(=O)c1cc(Cl)c(Cl)c(S(N)(=O)=O)c1`: “inactive”.
